# Results published in PubChem BioAssay.
# The source made the active and inactive calls. Unless noted, no rule for the calls is given here.
# How the values were obtained:
# [1] = compounds binding Alexa647 anti-His antibody – biochemical, small-molecule microarray, 635 nm fluorescence, artefact control for SMM control protein annotation, primary screen (AID 1128); conditions: higher = more signal;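 also: score merges feature fluorescence with signal-to-noise for each printed compound spot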
# [2] = system: Human papillomavirus type 1a E7 protein (residues 1-88); experiment: HPV1a E7 small-molecule binders, primary screen, biochemical, small-molecule microarray, residues 1-88, 635 nm (AID 1129); conditions: small-molecule microarray binding, fluorescence 635 nm; higher = more signal
# [3] = biological target: Focal adhesion kinase 1 (Homo sapiens) (UniProt Q05397); experiment: PTK2 protein binding on printed compound slides – biochemical, small-molecule microarray, 635/667 nm fluorescence, BSA, DTT, primary screen (AID 1130); conditions: 635 nm fluorescence, higher = more signal;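 also: composite of spot emission at 667 nm and signal to noise over triplicate slides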
# [4] = system: Fibrinogen (Alexa647-labelled); experiment: Alexa647-fibrinogen binding to printed small molecules – biochemical, small-molecule microarray, 635/667 nm fluorescence, artefact control for SMM control-protein annotation, profiling panel (AID 1131); conditions: fibrinogen-A647 binding fluorescence, higher = more signal;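 also: z-score merges 667 nm fluorescence with per-spot signal-to-noise over triplicate slides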
# [5] = biological target: Follistatin (Homo sapiens) (UniProt P19883); experiment: FST protein binding to printed compounds – biochemical, small-molecule microarray, 635/667 nm fluorescence, primary screen (AID 1132); conditions: 635 nm fluorescence, higher = more signal
# [6] = biological target: Fibroblast growth factor 2 (Homo sapiens) (UniProt P09038); experiment: basic fibroblast growth factor binding to printed compounds – biochemical, small-molecule microarray, 635/667 nm fluorescence, primary screen (AID 1133); conditions: FGF2, fluorescence 635/667, higher = more signal
# [7] = JC-1 mitochondrial potential readout, lung cancer cells – cell-based, A549, JC-1 fluorescence, basal, 24 h, 100 nL, profiling panel (AID 1138); conditions: higher = more signal;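 also: A549 lung adenocarcinoma cells under basal conditions with no added stimulus; test concentration not given here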
# Lefty1 = Lefty1 protein binding to printed compounds – biochemical, small-molecule microarray, 635/667 nm fluorescence, primary screen (AID 1139); conditions: fluorescence 635/667, higher = more signal
# [8] = system: wheat germ agglutinin (Triticum aestivum), Alexa647-labelled; experiment: Alexa647-WGA lectin binding to printed small molecules – biochemical, small-molecule microarray, 635/667 nm fluorescence, artefact control for SMM control-protein annotation, profiling panel (AID 1140); conditions: WGA-A647 binding, 635 nm fluorescence, higher = more signal;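 also: score merges 667 nm feature emission with signal to noise over triplicate slides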
# [9] = biological target: Luciferin 4-monooxygenase (Photinus pyralis) (UniProt P08659); experiment: inhibition of purified Photinus pyralis luciferase – biochemical, luminescence, purified enzyme, 2006 set, primary screen (AID 1141); conditions: purified firefly luciferase, SteadyGlo luminescence, 30 min; higher = more signal, called active from +8 up or from −8 down;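 also: cell-free assay with purified firefly luciferase at 100 ng per well in PBS; test concentration not given here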
# [10] = system: Wnt5a (protein binding on small-molecule microarray); experiment: small molecules binding Wnt5a protein – biophysical, small-molecule microarray, 635/667 nm fluorescence, primary screen (AID 1142); conditions: 635 nm fluorescence, higher = more signal;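 also: fluorescence read at 667 nm with signal to noise per printed feature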
# [11] = ATP-based viability of Huh7 replicon cells – cell-based, CellTiter-Glo luminescence, basal, 48 h, cytotoxicity control for HCV replication inhibitor project, primary screen (AID 1143); conditions: higher = more signal, called active from +8 up or from −8 down;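 also: Huh7 hepatoma cells carrying a hepatitis C replication reporter with no stimulus; test concentration not given here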
# [12] = Pseudomonas biofilm growth suppression – PAO1 strain, BacTiter-Glo luminescence, LB-PBS, primary screen (AID 1144); conditions: P. aeruginosa PAO1 biofilm, 12 h, higher = more signal
# [13] = basal CRE-LacZ reporter activity in PC12 – cell-based, unstimulated, primary screen (AID 1145); conditions: no forskolin, luminescence, 4.5 h, higher = more signal, called active from +8 up or from −8 down
# [14] = forskolin-driven CRE-LacZ activity in PC12 – cell-based, CRE-LacZ reporter, forskolin-stimulated, primary screen (AID 1146); conditions: luminescence, 4.5 h, higher = more signal, called active from +8 up or from −8 down;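 also: PC12 cells with 6xCRE LacZ reporter stimulated by forskolin 10 µM; beta-galactosidase reporter signal reflecting CREB driven transcription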
# [15] = biological target: Streptavidin (Streptomyces avidinii) (UniProt P22629); experiment: compounds binding control protein streptavidin – biophysical, small-molecule microarray, 635/667 nm fluorescence, artefact control for SMM compound annotation, primary screen (AID 1147); conditions: higher = more signal;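 also: signal reflects streptavidin binding to arrayed compounds as a control protein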
# [16] = probe aInhba binding on compound microarray – biochemical, small-molecule microarray, 635/667 nm fluorescence, primary screen (AID 1148); conditions: higher = more signal;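 also: score merges 667nm spot fluorescence with signal-to-noise for antibody binding to printed compounds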
# Torsin-1A (Homo sapiens) [17] = biological target: Torsin-1A (Homo sapiens) (UniProt O14656); experiment: TOR1A wild-type binding on microarray – cell lysate, small-molecule microarray, lysate, 635/667 nm, primary screen (AID 1149); conditions: COS7 hTOR1A-WT lysate, 635 nm fluorescence, higher = more signal
# Torsin-1A (Homo sapiens) [18] = biological target: Torsin-1A (Homo sapiens) (UniProt O14656); experiment: torsin A mutant lysate binding on microarrays – cell lysate, small-molecule microarray, COS7 lysate, 635/667 nm fluorescence, primary screen (AID 1150); conditions: COS7 hTOR1A mutant lysate, 635 nm fluorescence, higher = more signal;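 also: score pools 667 nm emission and signal to noise measuring lysate protein binding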
# [19] = system: Sonic hedgehog protein (Shh); experiment: Sonic hedgehog microarray binding compounds – biochemical, small-molecule microarray, 635/667 nm fluorescence, primary screen (AID 1151); conditions: 635 nm fluorescence, higher = more signal;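 also: Shh protein binding to compounds spotted on small-molecule microarray slides; score combines spot fluorescence intensity with signal-to-noise across triplicate slides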
# Chain of Torsin-1A (Homo sapiens) (O14656 whole entry, looked up): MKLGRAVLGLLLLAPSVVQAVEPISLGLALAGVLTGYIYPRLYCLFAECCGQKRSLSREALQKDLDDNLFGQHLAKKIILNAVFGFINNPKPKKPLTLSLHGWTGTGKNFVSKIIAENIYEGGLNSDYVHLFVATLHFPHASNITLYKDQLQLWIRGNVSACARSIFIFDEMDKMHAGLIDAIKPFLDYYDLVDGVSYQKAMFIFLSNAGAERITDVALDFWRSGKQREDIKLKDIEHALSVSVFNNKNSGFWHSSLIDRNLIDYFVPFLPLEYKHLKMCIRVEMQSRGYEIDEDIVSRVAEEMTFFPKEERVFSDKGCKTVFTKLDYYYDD
# Chain of Focal adhesion kinase 1 (Homo sapiens) (Q05397 whole entry, looked up): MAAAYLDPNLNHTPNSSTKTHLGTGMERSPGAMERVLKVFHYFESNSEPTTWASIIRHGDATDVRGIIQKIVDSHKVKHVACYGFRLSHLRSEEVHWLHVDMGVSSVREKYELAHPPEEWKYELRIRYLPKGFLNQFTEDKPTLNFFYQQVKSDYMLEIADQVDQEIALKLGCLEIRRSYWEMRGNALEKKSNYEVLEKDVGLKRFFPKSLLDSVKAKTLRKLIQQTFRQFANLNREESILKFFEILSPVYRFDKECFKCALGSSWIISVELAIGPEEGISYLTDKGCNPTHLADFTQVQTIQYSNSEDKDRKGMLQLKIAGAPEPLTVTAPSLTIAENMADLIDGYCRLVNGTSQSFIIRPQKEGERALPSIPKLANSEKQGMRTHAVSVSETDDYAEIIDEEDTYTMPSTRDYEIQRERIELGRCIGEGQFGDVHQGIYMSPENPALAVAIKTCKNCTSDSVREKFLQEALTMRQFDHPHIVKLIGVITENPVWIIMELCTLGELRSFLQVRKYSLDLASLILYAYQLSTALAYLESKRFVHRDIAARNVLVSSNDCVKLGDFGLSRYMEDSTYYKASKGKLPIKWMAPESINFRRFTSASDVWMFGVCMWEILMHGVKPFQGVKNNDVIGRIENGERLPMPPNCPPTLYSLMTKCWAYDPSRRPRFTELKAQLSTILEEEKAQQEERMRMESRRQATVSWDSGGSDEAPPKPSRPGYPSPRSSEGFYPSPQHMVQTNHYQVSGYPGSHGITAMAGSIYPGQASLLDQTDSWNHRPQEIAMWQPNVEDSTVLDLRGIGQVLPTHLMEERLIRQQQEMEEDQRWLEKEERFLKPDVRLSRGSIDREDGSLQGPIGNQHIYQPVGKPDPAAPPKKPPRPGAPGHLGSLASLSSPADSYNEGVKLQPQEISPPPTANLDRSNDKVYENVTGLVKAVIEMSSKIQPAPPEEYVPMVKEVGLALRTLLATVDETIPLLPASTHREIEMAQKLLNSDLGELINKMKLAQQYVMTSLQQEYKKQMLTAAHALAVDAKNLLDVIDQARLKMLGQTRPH
# Chain of Follistatin (Homo sapiens) (P19883 whole entry, looked up): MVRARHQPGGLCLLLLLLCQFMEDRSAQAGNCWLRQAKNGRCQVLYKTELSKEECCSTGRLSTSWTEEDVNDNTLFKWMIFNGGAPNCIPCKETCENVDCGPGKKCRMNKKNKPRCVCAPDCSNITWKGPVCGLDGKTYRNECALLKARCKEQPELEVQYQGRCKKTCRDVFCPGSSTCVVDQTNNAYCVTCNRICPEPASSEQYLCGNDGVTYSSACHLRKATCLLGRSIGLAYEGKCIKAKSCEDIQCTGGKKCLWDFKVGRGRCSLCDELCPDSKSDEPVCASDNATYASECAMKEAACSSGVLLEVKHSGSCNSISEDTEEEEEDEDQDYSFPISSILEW
# Chain of Streptavidin (Streptomyces avidinii) (P22629 whole entry, looked up): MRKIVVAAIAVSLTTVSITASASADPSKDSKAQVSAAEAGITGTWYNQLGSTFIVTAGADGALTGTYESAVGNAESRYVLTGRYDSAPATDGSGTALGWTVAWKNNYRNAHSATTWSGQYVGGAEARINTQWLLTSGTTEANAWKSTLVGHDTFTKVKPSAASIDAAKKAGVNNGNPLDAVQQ
# Chain of Luciferin 4-monooxygenase (Photinus pyralis) (P08659 whole entry, looked up): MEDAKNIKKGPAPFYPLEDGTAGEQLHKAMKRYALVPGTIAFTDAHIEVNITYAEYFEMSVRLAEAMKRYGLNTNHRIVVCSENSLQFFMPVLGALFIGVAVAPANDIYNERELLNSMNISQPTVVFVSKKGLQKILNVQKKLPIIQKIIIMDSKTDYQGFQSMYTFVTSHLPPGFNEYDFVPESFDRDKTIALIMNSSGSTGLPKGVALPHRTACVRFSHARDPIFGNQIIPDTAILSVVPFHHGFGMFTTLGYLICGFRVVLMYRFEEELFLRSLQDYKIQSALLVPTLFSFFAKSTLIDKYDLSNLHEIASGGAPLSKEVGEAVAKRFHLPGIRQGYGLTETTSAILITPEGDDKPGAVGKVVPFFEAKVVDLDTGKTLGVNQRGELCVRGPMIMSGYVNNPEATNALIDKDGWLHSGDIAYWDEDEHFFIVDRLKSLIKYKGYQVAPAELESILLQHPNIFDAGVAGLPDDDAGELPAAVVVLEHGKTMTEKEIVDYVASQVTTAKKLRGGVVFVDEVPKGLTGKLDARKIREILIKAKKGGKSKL
# Chain of Fibroblast growth factor 2 (Homo sapiens) (P09038 whole entry, looked up): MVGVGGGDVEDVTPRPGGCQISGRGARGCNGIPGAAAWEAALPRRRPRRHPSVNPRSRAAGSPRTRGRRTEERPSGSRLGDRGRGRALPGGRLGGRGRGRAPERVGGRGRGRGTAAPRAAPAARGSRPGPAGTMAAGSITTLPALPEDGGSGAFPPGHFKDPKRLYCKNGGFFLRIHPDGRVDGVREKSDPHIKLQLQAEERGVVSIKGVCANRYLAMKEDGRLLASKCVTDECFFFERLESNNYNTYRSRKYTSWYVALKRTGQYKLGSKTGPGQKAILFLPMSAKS
Structure (SMILES),composite z-score [1],composite z-score [2],composite z-score [3],composite z-score [4],composite z-score [5],composite z-score [6],z-score [7],composite z-score (Lefty1),composite z-score [8],z-score [9],composite z-score [10],z-score [11],z-score [12],z-score [13],z-score [14],composite z-score [15],composite z-score [16],composite z-score (Torsin-1A (Homo sapiens) [17]),composite z-score (Torsin-1A (Homo sapiens) [18]),composite z-score [19]
C=C(CCCC)C(=O)CC[C@H](OC(=O)c1cccnc1)c1cccc(OCCO)c1,0.637,-0.395,-0.262,-0.847,0.254,0.275,1.28,0.563,-0.288,-1.2 (inactive),0.54,-0.293 (inactive),-0.0707 (inactive),11 (active),0.189 (inactive),0.0158,-0.231,0.524,0.186,1.12
O=C1C2C=CC(C(O)c3ccc(F)cc3)N(Nc3ccccc3)C2C(=O)N1c1ccccc1 (stereo not given),1.33,1.22,0.734,0.266,-0.143,-0.762,-0.101,-0.233,0.684,0.165 (inactive),0.137,0.633 (inactive),-0.686 (inactive),-0.522 (inactive),-0.49 (inactive),0.0517,0.212,0.171,-0.27,-0.61
O=C1C2C=CC(C(O)c3cccs3)N(Nc3ccccc3F)C2C(=O)N1c1ccccc1 (stereo not given),1.29,1.09,0.961,0.916,0.414,-0.282,-0.265,-0.0918,0.127,1.71 (inactive),0.13,-1.1 (inactive),-1.51 (inactive),-0.714 (inactive),-0.198 (inactive),0.295,-0.159,0.0473,0.605,-0.573
O=C(OCCF)C1=CCC(c2cccc(Cl)c2)O1 (stereo not given),0.1,0.628,0.475,-0.137,0.134,-0.211,-0.218,-0.217,0.177,0.08 (inactive),0.236,-2.33 (inactive),-0.0826 (inactive),-0.0137 (inactive),0.351 (inactive),0.112,-0.0468,1.09,2.19,0.299
CN(C)CCCCCCNC(=O)[C@H]1C[C@H]2C(=O)N[C@@H](CCCCN)C(=O)N2[C@H]1c1ccc(O)cc1,3.12,1.31,-0.108,0.953,1.44,1.61,0.868,1.75,1.36,-0.62 (inactive),1.79,0.253 (inactive),-0.26 (inactive),0.0124 (inactive),0.737 (inactive),2.68,1.39,3.35,3.24,2.05
CC(C)C(=C=CC[C@H](O)c1ccccc1OCCO)C[C@H](O)c1ccccn1,1.93,0.958,0.344,0.207,0.476,0.857,0.453,0.649,1.33,-0.88 (inactive),0.257,-0.667 (inactive),-0.0531 (inactive),4.99 (inactive),0.0622 (inactive),-0.199,-0.0205,0.635,1.59,1.63
CCCN1C(=O)[C@]2(COC(c3ccc(OCCCO)cc3)=N2)Cc2ccccc21,2.63,1.23,0.473,0.551,1.35,1.26,0.306,-0.222,0.974,-1.66 (inactive),0.526,-1.62 (inactive),0.786 (inactive),0.913 (inactive),-1.39 (inactive),0.0066,0.0756,0.416,0.01,0.184
O=c1cccc(CCc2ccccc2)o1,1.24,0.741,0.675,-0.229,0.641,0.257,0.426,0.593,0.211,0.0302 (inactive),-0.187,-0.908 (inactive),0.624 (inactive),1.08 (inactive),1.03 (inactive),-0.0374,0.0357,-0.221,-0.15,0.943
COCCOC(=O)N1C(=O)[C@@]2(c3cc(C#CC4=CCCCC4)ccc31)[C@H](C(=O)N1CCc3cc(OC)c(OC)cc3C1)[C@H]1C(=O)O[C@H](c3ccccc3)[C@H](c3ccccc3)N1[C@@H]2c1ccccc1OCCO,-0.13,0.487,-0.106,0.061,1.29,1.66,-1.11,1,0.747,-1.62 (inactive),0.192,-1.3 (inactive),0.597 (inactive),0.0736 (inactive),-1.14 (inactive),0.154,0.0939,0.198,0.274,2.05
CC(C)CNC(=O)[C@@H]1c2ccccc2C(=O)N(Cc2cc(C(F)(F)F)cc(C(F)(F)F)c2)[C@H]1c1ccc(CO)cc1,-0.137,-0.569,0.093,-0.419,-0.137,-0.124,0.157,-0.851,0.204,-0.975 (inactive),-0.0674,-1.51 (inactive),0.788 (inactive),-0.0512 (inactive),-1.2 (inactive),-0.674,0.212,-0.395,-0.537,-0.22
